Experimental data from the supplement of paper PMC4166925.
± gives the standard deviation of the averaged measurements. The full ranking holds about 33,000 sequences; the median of “E-score (dimensionless, -0.5 to 0.5)” is about -0.049, and the highest 2% start at about 0.37. Only a selection was taken, and the highest values are over-represented in it overall.

What follows are sequences tested on T1, PmTbr T-box DNA-binding domain (GST fusion) (assay: PBM E-score of 8-mer (E-score (dimensionless, -0.5 to 0.5)); Tbr is Tbrain of the sea star Patiria miniata (Pm) or the sea urchin Strongylocentrotus purpuratus (Sp); higher = stronger binding preference). Settings: the construct has about 5 more residues each side.
T1 sequence: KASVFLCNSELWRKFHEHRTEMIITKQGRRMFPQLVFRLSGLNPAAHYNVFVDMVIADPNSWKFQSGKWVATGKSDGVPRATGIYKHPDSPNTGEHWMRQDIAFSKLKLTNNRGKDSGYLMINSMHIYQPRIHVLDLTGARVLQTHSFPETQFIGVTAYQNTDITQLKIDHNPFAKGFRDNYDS
Procedure: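 Universal protein-binding microarray (Agilent AMADID 016060, 60-bp probes with a 35-bp variable region) incubated with 200 nM GST-fused Patiria miniata Tbr T-box DNA-binding domain (residues 272-466) in PBS pH 7.5. Scored for every ungapped 8-mer (given with its reverse complement) by the Universal PBM Analysis Suite as E-score (modified Wilcoxon-Mann-Whitney enrichment, range -0.5 to 0.5; >0.45 counts as bound) and Z-score of median probe intensity. Two replicate arrays (datasets 1 and 2).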

Point of comparison: AGCAGGTG, “PBM E-score of 8-mer” value 0.414 ± 0.026. Against it:
- GAAATTAA — lower, -0.113 ± 0.044
- GTTGCTCA — lower, 0.0245 ± 0.051
- ACCCTCAG — lower, 0.0121 ± 0.00031
- AACTAGGC — lower, -0.0964 ± 0.044
- CTTCCCCC — lower, -0.166 ± 0.07
- AGCTGGGC — lower, -0.222 ± 0.056
- GCTGGTTA — lower, -0.0863 ± 0.064
- AACCTATT — lower, -0.172 ± 0.056
- AACCTATC — lower, -0.165 ± 0.17
- CACCTATC — within error, 0.399 ± 0.0088
- TACCTATA — lower, -0.137 ± 0.041
- CACCTATG — within error, 0.429 ± 0.011
- GACCTATC — lower, -0.0538 ± 0.05
- AACCTATG — lower, -0.141 ± 0.019
- CACCTATA — within error, 0.377 ± 0.018
- AACCTATA — lower, -0.0111 ± 0.13
- CGACTCAG — lower, -0.0525 ± 0.0052
- CTTTATGA — lower, -0.00777 ± 0.018
- CTCCACAC — lower, 0.341 ± 0.0092
- GGCGTTAA — within error, 0.377 ± 0.024
- AGCGTCAA — lower, 0.258 ± 0.0039
- TGCGTTAA — lower, 0.109 ± 0.017
- GGCGTCAA — within error, 0.4094 ± 0.001
- CGCGTCAA — lower, 0.308 ± 0.0074
- AGCGTTAA — lower, 0.265 ± 0.06
- AAACCAAC — lower, -0.0437 ± 0.062
- CCATTAAA — lower, -0.239 ± 0.0035
- CTTTCGCC — lower, -0.0672 ± 0.025
- ATTTCGAG — lower, 0.09258 ± 0.00026
- CTTTCGGA — lower, -0.0447 ± 0.021
- GTTTCGCA — lower, 0.3685 ± 0.0028
- AATTCGCG — lower, 0.303 ± 0.035
- ATTTCGCC — lower, -0.0762 ± 0.14
- ATTTCGCA — lower, 0.378 ± 0.0045
- CTTTCGCA — within error, 0.411 ± 0.015
- ATTTCGCG — within error, 0.4125 ± 0.00097
- GTTCGAAA — lower, -0.132 ± 0.091
- GTATTCGA — lower, 0.0428 ± 0.0073
- GATCGAAC — lower, -0.0822 ± 0.031
- CGCACAGA — lower, -0.108 ± 0.087
- AACTGATG — lower, 0.0361 ± 0.047
- CGCTTTGC — lower, -0.129 ± 0.036
- ATCCATTG — lower, -0.235 ± 0.089
- ACTTGGCA — lower, 0.239 ± 0.015
- AGATGTTC — lower, 0.0612 ± 0.07
- AGGTGTCC — higher, 0.45 ± 0.0092
- AGATGTCC — lower, -0.322 ± 0.016
- AGGTGTTC — within error, 0.4091 ± 0.0032
- AGGTGTTG — higher, 0.4891 ± 0.0019
- AGCTGTTG — lower, 0.2441 ± 0.0021
- AGATGTTG — lower, 0.0167 ± 0.014
- ACGTGTCC — lower, 0.0892 ± 0.034
- CGGTGTTC — lower, -0.0289 ± 0.062
- GAGCGAAC — lower, 0.0537 ± 0.089
- GCTAACTA — lower, 0.212 ± 0.07
- ACGCTAGT — lower, 0.036 ± 0.023
- GCACACTA — lower, 0.102 ± 0.027
- GATAGCCA — lower, -0.257 ± 0.028
- CAACGCTC — lower, -0.0448 ± 0.0033
- ATTTCACC — lower, 0.167 ± 0.058
- GTTTCACA — lower, 0.36 ± 0.027
- CTTTCACA — within error, 0.444 ± 0.0053
- ATTTCACG — lower, 0.319 ± 0.026
- CTTTCACC — lower, 0.14 ± 0.034
- ATTTCACA — within error, 0.426 ± 0.013
- ACCATTCG — lower, 0.233 ± 0.04
- ATCTTTTG — lower, -0.2448 ± 0.0018
- CATTTTGC — lower, -0.00766 ± 0.017
- CGATCTTA — lower, -0.0203 ± 0.061
- TGATCACA — lower, 0.20944 ± 9.2e-05
- ATGTGAAA — lower, 0.287 ± 0.019
- GCGTGAAA — higher, 0.4552 ± 0.0024
- CCGTGAAA — lower, 0.222 ± 0.019
- TCGTGAAA — lower, 0.279 ± 0.018
- CCGTGAAC — lower, 0.257 ± 0.04
- CTGTGAAA — within error, 0.384 ± 0.0085
- GTGTGAAC — higher, 0.4888 ± 0.0019
- CTGTGAAC — lower, 0.356 ± 0.0043
- ACGTGAAC — lower, 0.112 ± 0.051
- TTGTGAAA — lower, 0.344 ± 0.027
- ATGTGAAC — lower, 0.175 ± 0.039
- GCGTGAAC — within error, 0.405 ± 0.021
- CCCAGGTA — lower, -0.102 ± 0.03
- CGCTTCAA — lower, 0.0949 ± 0.078
- AATCGCTG — lower, -0.0604 ± 0.024
- CCCATCCG — lower, -0.108 ± 0.058
- ACATCGTA — lower, -0.0767 ± 0.038
- ATCAATAA — lower, -0.279 ± 0.033
- GCTCCTGA — lower, -0.206 ± 0.08
- AGCAGGTA — lower, -0.0669 ± 0.01
- ACCAGGTC — lower, -0.101 ± 0.039
- CACAGGTC — lower, 0.15 ± 0.028
- ACCAGGTG — within error, 0.369 ± 0.028
- CACAGGTG — higher, 0.461 ± 0.0062
- AACAGGTC — lower, 0.14 ± 0.036
- ACCAGGTA — lower, -0.0585 ± 0.034
- AGCAGGTC — lower, 0.0259 ± 0.014
- CACAGGTA — lower, 0.163 ± 0.029
- AACAGGTG — within error, 0.4042 ± 0.00081
- AACAGGTA — lower, 0.126 ± 0.015
